# According to PMC7862700, “An all-to-all approach to the identification of sequence-specific readers for epigenetic DNA modifications on cytosine”:
# Columns and labels:
# Experiment in all cases: DAPPL (digital affinity profiling via proximity ligation, sequencing); 10 mM Tris-HCl pH 7.5, 50 mM NaCl, 1 mM DTT, 4% glycerol, room temperature, 30 min; GST-TFs on glutathione beads, 16-mer random dsDNA library, 0.1% formaldehyde crosslink after washing; high values mean tight binding
# FEV = target: T1, FEV (Homo sapiens, UniProt Q99581 1-238); conditions: protein: recombinant; tags: N-terminal GST; dsDNA, one strand shown
# T1 sequence: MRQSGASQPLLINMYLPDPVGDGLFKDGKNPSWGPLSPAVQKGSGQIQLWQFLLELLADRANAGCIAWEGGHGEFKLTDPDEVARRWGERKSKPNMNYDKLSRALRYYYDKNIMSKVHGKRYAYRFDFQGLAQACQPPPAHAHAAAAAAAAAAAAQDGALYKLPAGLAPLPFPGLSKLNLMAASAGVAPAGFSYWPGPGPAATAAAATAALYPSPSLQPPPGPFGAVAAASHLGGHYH
# Summary of the method: (§1)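 After expression in yeast as GST fusions, human transcription factors were bound to glutathione beads, DNA-barcoded and mixed with a tag-only sample. The pools were incubated with 200 nmole of a 16-mer random double-stranded DNA library in Tris/NaCl/DTT/glycerol buffer (30 min, room temperature), washed and crosslinked with 0.1% formaldehyde. Proximity ligation with BsaI/T4 ligase ran for 1 h at 37 °C, before PCR amplification and sequencing on an Illumina NextSeq500. Binding signal is a hexamer's read frequency for a factor divided by its frequency for the tag-only sample.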
# ETV5 = ETV5 (Homo sapiens, UniProt P41161 1-510); conditions: protein: recombinant; tags: N-terminal GST; dsDNA, one strand shown
# Summary of the method: as §1
# HSF1 = HSF1 (Homo sapiens, UniProt Q00613 1-529); conditions: protein: recombinant; tags: N-terminal GST; chain copies: 3; dsDNA, one strand shown
# Summary of the method: as §1
# SPIC = target: T2, SPIC (Homo sapiens, UniProt Q8N5J4 1-248); conditions: protein: recombinant; tags: N-terminal GST; dsDNA, one strand shown
# T2 sequence: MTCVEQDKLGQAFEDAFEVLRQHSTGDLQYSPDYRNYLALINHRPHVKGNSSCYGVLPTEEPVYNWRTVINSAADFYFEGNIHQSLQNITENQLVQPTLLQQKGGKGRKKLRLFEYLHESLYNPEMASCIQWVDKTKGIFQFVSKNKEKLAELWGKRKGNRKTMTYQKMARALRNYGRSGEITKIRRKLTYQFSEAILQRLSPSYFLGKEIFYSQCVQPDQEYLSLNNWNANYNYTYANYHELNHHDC
# Summary of the method: as §1
# ELF4 = ELF4 (Homo sapiens, UniProt Q99607 1-663); conditions: protein: recombinant; tags: N-terminal GST; dsDNA, one strand shown
# Summary of the method: as §1
# ELK4 = target: T3, ELK4 (Homo sapiens, UniProt P28324-2 1-405); conditions: protein: recombinant; tags: N-terminal GST; dsDNA, one strand shown
# T3 sequence: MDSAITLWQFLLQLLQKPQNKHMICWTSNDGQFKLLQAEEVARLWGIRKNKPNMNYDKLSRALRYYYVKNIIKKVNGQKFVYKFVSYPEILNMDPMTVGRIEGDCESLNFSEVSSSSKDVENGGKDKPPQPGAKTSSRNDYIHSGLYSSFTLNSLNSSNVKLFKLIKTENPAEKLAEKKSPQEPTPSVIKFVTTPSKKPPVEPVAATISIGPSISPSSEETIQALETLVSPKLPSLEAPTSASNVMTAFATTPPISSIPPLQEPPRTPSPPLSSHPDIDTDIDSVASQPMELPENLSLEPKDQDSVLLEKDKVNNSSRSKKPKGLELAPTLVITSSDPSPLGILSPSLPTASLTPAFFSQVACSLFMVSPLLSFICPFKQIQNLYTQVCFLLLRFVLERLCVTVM
# Summary of the method: as §1
# ETV2 = target: T4, ETV2 (Homo sapiens, UniProt O00321 1-342); conditions: protein: recombinant; tags: N-terminal GST; dsDNA, one strand shown
# T4 sequence: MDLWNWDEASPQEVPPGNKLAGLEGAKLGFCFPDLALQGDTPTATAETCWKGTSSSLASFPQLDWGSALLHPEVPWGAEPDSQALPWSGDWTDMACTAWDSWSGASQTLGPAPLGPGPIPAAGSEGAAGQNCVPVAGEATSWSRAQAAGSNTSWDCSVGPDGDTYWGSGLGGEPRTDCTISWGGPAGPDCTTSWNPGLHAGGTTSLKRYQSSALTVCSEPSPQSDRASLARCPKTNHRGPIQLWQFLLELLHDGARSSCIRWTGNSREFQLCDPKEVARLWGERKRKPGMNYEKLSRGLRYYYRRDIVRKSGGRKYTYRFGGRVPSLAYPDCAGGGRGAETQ
# Summary of the method: as §1
# ELF3 = target: T5, ELF3 (Homo sapiens, UniProt P78545 1-371); conditions: protein: recombinant; tags: N-terminal GST; dsDNA, one strand shown
# T5 sequence: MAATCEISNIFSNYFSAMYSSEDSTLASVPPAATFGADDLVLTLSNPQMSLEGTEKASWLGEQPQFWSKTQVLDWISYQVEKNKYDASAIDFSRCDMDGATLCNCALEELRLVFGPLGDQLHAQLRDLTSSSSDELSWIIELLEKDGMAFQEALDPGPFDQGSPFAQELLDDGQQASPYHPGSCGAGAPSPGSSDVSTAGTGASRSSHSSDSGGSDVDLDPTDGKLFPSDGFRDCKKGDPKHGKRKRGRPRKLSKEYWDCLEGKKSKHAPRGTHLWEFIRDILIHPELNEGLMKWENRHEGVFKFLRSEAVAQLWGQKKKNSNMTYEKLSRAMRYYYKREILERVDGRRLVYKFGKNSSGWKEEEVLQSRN
# Summary of the method: as §1
# CRX = CRX (Homo sapiens, UniProt O43186 1-299); conditions: protein: recombinant; tags: N-terminal GST; dsDNA, one strand shown
# Summary of the method: as §1
# ETV1 = ETV1 (Homo sapiens, UniProt P50549 1-477); conditions: protein: recombinant; tags: N-terminal GST; dsDNA, one strand shown
# Summary of the method: as §1
# ERF = target: T6, ERF (Homo sapiens, UniProt P50548 1-548); conditions: protein: recombinant; tags: N-terminal GST; dsDNA, one strand shown
# T6 sequence: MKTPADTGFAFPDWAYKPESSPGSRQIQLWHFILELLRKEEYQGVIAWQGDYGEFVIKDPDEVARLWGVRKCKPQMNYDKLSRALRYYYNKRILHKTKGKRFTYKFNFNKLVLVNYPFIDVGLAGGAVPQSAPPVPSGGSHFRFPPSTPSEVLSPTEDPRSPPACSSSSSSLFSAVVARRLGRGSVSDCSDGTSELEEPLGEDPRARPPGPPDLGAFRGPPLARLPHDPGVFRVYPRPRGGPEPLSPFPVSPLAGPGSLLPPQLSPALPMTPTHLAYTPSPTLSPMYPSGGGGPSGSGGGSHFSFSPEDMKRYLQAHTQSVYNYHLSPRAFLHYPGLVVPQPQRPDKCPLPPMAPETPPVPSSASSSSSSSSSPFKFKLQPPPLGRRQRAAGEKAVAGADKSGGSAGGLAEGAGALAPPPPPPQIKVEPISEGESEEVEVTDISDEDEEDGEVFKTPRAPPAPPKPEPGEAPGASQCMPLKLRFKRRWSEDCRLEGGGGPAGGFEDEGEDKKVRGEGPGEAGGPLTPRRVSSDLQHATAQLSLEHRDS
# Summary of the method: as §1
# ETV3L = target: T7, ETV3L (Homo sapiens, UniProt Q6ZN32 1-361); conditions: protein: recombinant; tags: N-terminal GST; dsDNA, one strand shown
# T7 sequence: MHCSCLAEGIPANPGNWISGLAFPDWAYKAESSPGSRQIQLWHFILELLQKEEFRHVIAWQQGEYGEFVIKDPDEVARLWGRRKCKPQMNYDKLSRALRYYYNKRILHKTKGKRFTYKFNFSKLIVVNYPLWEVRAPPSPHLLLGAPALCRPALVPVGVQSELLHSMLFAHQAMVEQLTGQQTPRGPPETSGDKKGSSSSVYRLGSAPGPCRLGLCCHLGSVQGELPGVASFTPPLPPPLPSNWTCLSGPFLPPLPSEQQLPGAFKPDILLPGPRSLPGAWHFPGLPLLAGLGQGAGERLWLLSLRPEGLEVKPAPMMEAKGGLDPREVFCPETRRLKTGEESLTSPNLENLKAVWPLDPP
# Summary of the method: as §1
# ETS2 = target: T8, ETS2 (Homo sapiens, UniProt P15036 1-469); conditions: protein: recombinant; tags: N-terminal GST; dsDNA, one strand shown
# T8 sequence: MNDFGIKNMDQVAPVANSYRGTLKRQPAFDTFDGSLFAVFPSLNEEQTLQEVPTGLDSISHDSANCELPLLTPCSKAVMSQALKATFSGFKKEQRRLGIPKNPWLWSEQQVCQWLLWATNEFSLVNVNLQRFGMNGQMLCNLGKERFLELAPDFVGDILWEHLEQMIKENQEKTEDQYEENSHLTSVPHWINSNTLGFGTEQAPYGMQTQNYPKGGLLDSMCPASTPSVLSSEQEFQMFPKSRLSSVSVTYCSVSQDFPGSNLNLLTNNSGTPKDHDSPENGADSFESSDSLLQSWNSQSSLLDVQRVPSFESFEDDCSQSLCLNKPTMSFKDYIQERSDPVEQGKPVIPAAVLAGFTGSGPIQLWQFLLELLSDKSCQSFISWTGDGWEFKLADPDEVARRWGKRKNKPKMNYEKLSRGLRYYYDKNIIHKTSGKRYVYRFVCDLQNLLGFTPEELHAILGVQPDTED
# Summary of the method: as §1
# SPDEF = target: T9, SPDEF (Homo sapiens, UniProt O95238 1-335); conditions: protein: recombinant; tags: N-terminal GST; dsDNA, one strand shown
# T9 sequence: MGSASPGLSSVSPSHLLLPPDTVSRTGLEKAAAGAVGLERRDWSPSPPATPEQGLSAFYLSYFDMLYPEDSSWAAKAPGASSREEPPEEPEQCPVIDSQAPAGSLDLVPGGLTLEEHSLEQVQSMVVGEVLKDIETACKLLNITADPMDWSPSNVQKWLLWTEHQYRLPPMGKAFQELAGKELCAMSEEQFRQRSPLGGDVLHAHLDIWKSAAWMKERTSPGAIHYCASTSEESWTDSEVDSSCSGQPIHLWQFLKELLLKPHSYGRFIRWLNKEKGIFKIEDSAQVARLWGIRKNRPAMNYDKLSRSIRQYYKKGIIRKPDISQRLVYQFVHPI
# Summary of the method: as §1
# ETV7 = target: T10, ETV7 (Homo sapiens, UniProt Q9Y603 1-341); conditions: protein: recombinant; tags: N-terminal GST; dsDNA, one strand shown
# T10 sequence: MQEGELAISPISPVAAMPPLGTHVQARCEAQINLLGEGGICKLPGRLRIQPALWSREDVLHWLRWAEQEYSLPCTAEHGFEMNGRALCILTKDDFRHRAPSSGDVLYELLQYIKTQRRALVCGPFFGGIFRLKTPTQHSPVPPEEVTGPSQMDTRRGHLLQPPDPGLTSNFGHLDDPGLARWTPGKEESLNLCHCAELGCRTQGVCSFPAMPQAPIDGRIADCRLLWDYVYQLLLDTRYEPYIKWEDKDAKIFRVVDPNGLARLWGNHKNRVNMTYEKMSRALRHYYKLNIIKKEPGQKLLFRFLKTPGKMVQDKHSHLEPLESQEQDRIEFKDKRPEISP
# Summary of the method: as §1
# ELF5 = target: T11, ELF5 (Homo sapiens, UniProt Q9UKW6-2 1-255); conditions: protein: recombinant; tags: N-terminal GST; dsDNA, one strand shown
# T11 sequence: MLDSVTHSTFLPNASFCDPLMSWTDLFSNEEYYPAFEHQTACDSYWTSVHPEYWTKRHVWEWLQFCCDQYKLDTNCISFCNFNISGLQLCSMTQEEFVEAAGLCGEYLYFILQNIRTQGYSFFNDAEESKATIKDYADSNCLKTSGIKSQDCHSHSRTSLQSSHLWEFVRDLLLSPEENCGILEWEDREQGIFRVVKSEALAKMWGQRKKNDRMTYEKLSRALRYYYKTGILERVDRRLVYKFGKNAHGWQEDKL
# Summary of the method: as §1
# ETV3 = target: T12, ETV3 (Homo sapiens, UniProt P41162-2 1-143); conditions: protein: recombinant; tags: N-terminal GST; dsDNA, one strand shown
# T12 sequence: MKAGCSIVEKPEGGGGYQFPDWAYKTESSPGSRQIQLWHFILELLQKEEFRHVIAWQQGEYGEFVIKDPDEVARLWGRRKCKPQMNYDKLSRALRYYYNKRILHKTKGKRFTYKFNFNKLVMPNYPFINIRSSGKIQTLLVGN
# Summary of the method: as §1
# ETV6 = ETV6 (Homo sapiens, UniProt P41212 1-452); conditions: protein: recombinant; tags: N-terminal GST; dsDNA, one strand shown
# Summary of the method: as §1
# Sequence of ETV1 (P50549 whole entry): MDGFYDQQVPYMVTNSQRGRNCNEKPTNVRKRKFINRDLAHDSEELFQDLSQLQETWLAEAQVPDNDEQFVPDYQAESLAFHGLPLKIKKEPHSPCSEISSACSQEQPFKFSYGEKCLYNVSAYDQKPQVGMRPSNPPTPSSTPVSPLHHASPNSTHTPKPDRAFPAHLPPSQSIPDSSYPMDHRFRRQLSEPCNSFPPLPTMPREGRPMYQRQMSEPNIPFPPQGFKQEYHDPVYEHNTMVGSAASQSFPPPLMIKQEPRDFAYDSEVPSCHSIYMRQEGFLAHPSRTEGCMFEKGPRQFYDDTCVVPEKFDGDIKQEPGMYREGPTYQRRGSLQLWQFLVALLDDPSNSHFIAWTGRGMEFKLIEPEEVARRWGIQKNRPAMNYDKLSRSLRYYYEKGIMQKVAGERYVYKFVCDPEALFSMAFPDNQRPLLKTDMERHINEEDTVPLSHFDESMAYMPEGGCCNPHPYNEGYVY
# Sequence of ETV6 (P41212 whole entry): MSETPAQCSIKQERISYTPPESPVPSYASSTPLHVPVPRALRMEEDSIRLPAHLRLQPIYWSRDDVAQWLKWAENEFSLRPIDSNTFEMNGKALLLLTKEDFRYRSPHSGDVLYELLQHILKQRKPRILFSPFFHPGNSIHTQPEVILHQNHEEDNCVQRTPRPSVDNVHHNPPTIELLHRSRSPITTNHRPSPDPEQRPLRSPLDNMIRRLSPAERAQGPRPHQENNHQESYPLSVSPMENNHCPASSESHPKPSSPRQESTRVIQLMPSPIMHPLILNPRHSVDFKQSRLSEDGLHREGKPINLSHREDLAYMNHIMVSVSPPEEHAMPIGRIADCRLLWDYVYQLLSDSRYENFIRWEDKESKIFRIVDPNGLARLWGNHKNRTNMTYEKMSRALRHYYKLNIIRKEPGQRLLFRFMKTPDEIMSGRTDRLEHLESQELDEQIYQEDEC
# Sequence of HSF1 (Q00613 whole entry): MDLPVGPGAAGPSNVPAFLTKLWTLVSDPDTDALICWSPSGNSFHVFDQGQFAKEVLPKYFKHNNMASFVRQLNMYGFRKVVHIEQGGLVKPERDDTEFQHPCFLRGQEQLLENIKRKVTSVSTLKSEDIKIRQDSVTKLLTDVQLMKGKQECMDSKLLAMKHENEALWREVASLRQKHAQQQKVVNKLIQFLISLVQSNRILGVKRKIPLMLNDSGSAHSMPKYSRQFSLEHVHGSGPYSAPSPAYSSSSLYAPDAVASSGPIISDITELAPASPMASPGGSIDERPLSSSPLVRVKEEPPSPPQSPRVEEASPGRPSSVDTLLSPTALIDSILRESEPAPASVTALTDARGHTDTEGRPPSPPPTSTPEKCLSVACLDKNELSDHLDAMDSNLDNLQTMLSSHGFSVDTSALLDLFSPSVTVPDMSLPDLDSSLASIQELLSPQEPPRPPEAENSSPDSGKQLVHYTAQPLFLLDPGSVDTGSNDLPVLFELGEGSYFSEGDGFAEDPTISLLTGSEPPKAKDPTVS
# Sequence of ELF4 (Q99607 whole entry): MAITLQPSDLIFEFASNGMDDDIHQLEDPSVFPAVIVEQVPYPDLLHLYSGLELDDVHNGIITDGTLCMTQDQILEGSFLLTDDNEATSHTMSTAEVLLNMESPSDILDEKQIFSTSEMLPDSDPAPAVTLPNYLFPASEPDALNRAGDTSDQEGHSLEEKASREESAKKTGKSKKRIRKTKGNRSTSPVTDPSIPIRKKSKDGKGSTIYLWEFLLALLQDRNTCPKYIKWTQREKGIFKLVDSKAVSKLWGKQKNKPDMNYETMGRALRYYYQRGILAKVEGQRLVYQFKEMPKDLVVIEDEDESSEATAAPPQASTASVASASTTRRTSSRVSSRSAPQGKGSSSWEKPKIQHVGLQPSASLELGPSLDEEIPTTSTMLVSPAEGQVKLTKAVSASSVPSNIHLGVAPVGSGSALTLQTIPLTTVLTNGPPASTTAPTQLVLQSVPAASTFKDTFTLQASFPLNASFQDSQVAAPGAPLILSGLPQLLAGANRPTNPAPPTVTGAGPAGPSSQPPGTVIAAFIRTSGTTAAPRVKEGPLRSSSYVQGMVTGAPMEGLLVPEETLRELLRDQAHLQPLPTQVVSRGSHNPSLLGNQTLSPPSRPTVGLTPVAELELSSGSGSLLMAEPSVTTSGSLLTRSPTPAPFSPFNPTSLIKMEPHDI
# Sequence of CRX (O43186 whole entry): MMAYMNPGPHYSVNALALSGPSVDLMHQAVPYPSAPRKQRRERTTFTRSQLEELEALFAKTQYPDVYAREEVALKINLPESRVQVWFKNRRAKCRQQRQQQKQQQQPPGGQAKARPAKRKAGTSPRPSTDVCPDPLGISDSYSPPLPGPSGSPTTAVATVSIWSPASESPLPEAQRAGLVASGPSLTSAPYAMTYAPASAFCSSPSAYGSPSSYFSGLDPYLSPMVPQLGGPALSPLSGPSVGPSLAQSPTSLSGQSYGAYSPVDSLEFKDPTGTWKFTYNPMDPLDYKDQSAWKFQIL
# Sequence of ETV5 (P41161 whole entry): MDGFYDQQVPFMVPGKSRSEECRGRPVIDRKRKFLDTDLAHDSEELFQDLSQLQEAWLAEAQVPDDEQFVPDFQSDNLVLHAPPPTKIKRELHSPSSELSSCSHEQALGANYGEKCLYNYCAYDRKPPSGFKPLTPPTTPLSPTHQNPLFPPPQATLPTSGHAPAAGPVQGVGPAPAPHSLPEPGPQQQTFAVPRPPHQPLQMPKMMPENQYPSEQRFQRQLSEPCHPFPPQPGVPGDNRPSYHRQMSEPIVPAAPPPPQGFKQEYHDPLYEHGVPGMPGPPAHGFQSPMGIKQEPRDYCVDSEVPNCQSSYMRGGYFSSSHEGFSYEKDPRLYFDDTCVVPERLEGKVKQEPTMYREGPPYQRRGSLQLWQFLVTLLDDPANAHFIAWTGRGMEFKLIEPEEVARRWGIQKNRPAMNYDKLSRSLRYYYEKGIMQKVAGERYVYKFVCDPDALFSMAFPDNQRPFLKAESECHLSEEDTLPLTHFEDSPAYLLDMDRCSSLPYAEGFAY
sequence,measurement,setting,value
CATACT,binding signal,FEV,"1.27 fold enrichment (6-mer frequency, TF over GST control)"
same,binding signal,ETV5,"1.2 fold enrichment (6-mer frequency, TF over GST control)"
same,binding signal,HSF1,"1.2 fold enrichment (6-mer frequency, TF over GST control)"
same,binding signal,SPIC,"1.23 fold enrichment (6-mer frequency, TF over GST control)"
same,binding signal,ELF4,"1.35 fold enrichment (6-mer frequency, TF over GST control)"
same,binding signal,ELK4,"1.34 fold enrichment (6-mer frequency, TF over GST control)"
same,binding signal,ETV2,"1.47 fold enrichment (6-mer frequency, TF over GST control)"
same,binding signal,ELF3,"1.34 fold enrichment (6-mer frequency, TF over GST control)"
same,binding signal,CRX,"1.24 fold enrichment (6-mer frequency, TF over GST control)"
same,binding signal,ETV1,"1.33 fold enrichment (6-mer frequency, TF over GST control)"
same,binding signal,ERF,"1.3 fold enrichment (6-mer frequency, TF over GST control)"
same,binding signal,ETV3L,"1.33 fold enrichment (6-mer frequency, TF over GST control)"
same,binding signal,ETS2,"1.32 fold enrichment (6-mer frequency, TF over GST control)"
same,binding signal,SPDEF,"1.23 fold enrichment (6-mer frequency, TF over GST control)"
same,binding signal,ETV7,"1.28 fold enrichment (6-mer frequency, TF over GST control)"
same,binding signal,ELF5,"1.27 fold enrichment (6-mer frequency, TF over GST control)"
same,binding signal,ETV3,"1.36 fold enrichment (6-mer frequency, TF over GST control)"
same,binding signal,ETV6,"1.26 fold enrichment (6-mer frequency, TF over GST control)"
